In PubChem BioAssay AID463173 (ICCB-Longwood Screening Facility, Harvard Medical School, 2010):
Out of some 52,000 compounds screened, about 4,300 (8.3%) were called active. Many of the other results were omitted from the sample, so actives are more common in it than they were. Values without a mark were called inactive. Rule as the data show it: active = survival mostly below about 52% (no sharp cut-off); inactive = mostly above about 56%.

tested on: DeltatarO mutant; experiment: growth inhibition of S. aureus wild type versus tarO mutant, primary screen, teichoic acid synthesis inhibitors, RN4220, OD600 (AID 463173); settings: OD600, 18 h, active compounds read low, screened at 18.75 µg/mL (by protocol)

Row | SMILES | survival
1 | Cc1ccc(-n2nc(C(=O)N3CCN(c4ccccc4F)CC3)c(=O)n(C)c2=O)cc1 | 93%
2 | CCOC(=O)c1cc2oc(C)cc2n1CC(=O)NC1CC1 | 86%
3 | O=C(CCCc1ccccc1)NC1CC(=O)N(c2cccc(F)c2)C1 (stereo not drawn) | 120%
4 | Cc1ccc(N2CC(c3nnc(Cc4ccc(Cl)cc4)o3)CC2=O)cc1 (stereo not drawn) | 48%
5 | Cc1cc(C)cc(NC(=O)CSc2ccc(-c3cccs3)nn2)c1 | 73%
6 | Cc1ccccc1-c1ccnc2[nH]n(-c3ccccc3)c(=O)c12 | 47% (active)
7 | O=S(=O)(c1ccc(C2CCCCC2)cc1)N1CCN(c2ccc(Cl)c(Cl)c2)CC1 | 54% (active)
8 | COc1ccc(-c2cc(C(=O)NCCc3ccc(Cl)cc3)[nH]n2)cc1 | 72%
9 | CCS(=O)(=O)N1CCc2cc(C(=O)NCc3ccccc3OC)ccc21 | 40% (active)
10 | CCCCN(CCCC)CCNC(=O)CN1C(=O)CSc2ccc(S(=O)(=O)N3CCOCC3)cc21 | 92%
11 | Cc1cc(Nc2ccc(C)c(C)c2)n2cnnc2n1 | 94%
12 | COc1ccc(Cl)cc1NC(=O)c1nn(C)c2c1CS(=O)(=O)c1ccccc1-2 | 53%
13 | CCOc1ccccc1NC(=O)CSc1ncc(S(=O)(=O)c2ccc(C)c(C)c2)c(N)n1 | 99%
14 | O=C(CSc1nc(-c2ccc(F)cc2)cc(C(F)(F)F)n1)NCCc1ccccc1 | 73%
15 | COc1ccc2c(c1)CC(C(=O)NCCN1CCN(c3ccccc3F)CC1)CO2 (stereo not drawn) | 47% (active)
16 | CCCCC(=O)Nc1nnc(S(=O)(=O)N(C)Cc2ccccc2)s1 | 91%
17 | CCn1c(=O)c2sccc2n2c(CCC(=O)Nc3ccc(OC)cc3OC)nnc12 | 82%
18 | CCOc1ccc(-n2ccnc2SCC(=O)Nc2cccc3ccccc23)cc1 | 68%
19 | Cc1ccc(C(c2sc3nc(-c4ccco4)nn3c2O)N2CCCCC2)cc1 (stereo not drawn) | 93%
20 | Cc1ccc(NCc2cccn2-c2nnc(N3CCC(C(=O)NCCc4ccccc4)CC3)s2)cc1 | 68%

Row | SMILES | survival
21 | CCOc1ccccc1CN(CCc1ccc2c(c1)OCO2)Cc1ccccn1 | 77%
22 | Cc1ccc(Cn2c(C)c(CNCc3ccc(OC(C)C)cc3)c(C(=O)O)c2C)cc1 | 121%
23 | Cc1ccc(-c2nc(C)c(CCNC(=O)C(=O)Nc3ccc(C)c(Cl)c3)s2)cc1 | 74%
24 | Cc1oc(-c2ccc(Cl)cc2)nc1CS(=O)CC(=O)NCc1ccc(Cl)cc1 (stereo not drawn) | 63%
25 | CC(C)(C)c1ccc(C(=O)NCC(c2cccnc2)N2CCc3ccccc3C2)cc1 (stereo not drawn) | 98%
26 | COc1ccc(S(=O)(=O)Cc2ccc(C(=O)N3CCN(c4cc(C)ccc4C)CC3)o2)cc1 | 130%
27 | CCC1CN(C(=O)NCc2ccc(C)cc2)c2cc(Cl)ccc2O1 (stereo not drawn) | 93%
28 | COc1ccc(C)cc1-n1c(-c2ccc(C)cc2)cc2c1CC(C)(C)CC2=O | 114%
29 | O=C(Cn1nc(-c2ccc(Cl)cc2)c2ccccc2c1=O)NCCN1CCOCC1 | 97%
30 | Cc1ccccc1NC(=O)CN1CCCC1 | 70%
31 | O=C(Nc1ccc(F)cc1F)N1CCN(c2ccc(Cl)c(Cl)c2)CC1 | 48% (active)
32 | CCOC(=O)c1c(-c2ccc(C)cc2)csc1NC(=O)c1cc(=O)c2ccc(C)cc2o1 | 109%
33 | Cc1c(/C=C(\C#N)C(=O)Nc2cccc(Cl)c2)c2ccccc2n1Cc1ccccc1Cl | 123%
34 | Cc1nc2sccn2c(=O)c1S(=O)(=O)Nc1ccc(N2CCN(C)CC2)cc1 | 106%
35 | COc1cccc(NC(=O)CCNS(=O)(=O)c2ccc(Br)s2)c1 | 37% (active)
36 | Cc1ccc(C(=O)NCCSc2c[nH]c3ccccc23)cc1C | 46% (active)
37 | CC1=C(c2ccc(C)cc2)S(=O)(=O)NC1=NCc1cccc(F)c1 | 92%
38 | O=C(CSc1c2c(nc3cc(Cl)ccc13)CCCC2)N1CCN(c2ccccc2)CC1 | 33% (active)
39 | COCCn1c(SCC(=O)c2ccc(C)cc2)nc2cc(C(=O)NC3CCCC3)ccc2c1=O | 89%
40 | C(=N\N1CCN(c2ccccn2)CC1)/c1ccco1 | 100%

Row | SMILES | survival
41 | Cc1ccc(Cl)cc1NC(=O)C(C)n1nnc2sc3c(c2c1=O)CCCC3 (stereo not drawn) | 69%
42 | O=C(c1ccc(Cl)cc1)N(Cc1ccco1)Cc1ccco1 | 97%
43 | COC(=O)c1cnc(N2CCN(c3ccccc3F)CC2)c2ccccc12 | 86%
44 | COc1c(Cl)cc(C(=O)Nc2cccc(-c3nc4ccccc4[nH]3)c2)cc1Cl | 15% (active)
45 | CCOc1cc(C(=O)OCc2cc(=O)n3nc(CC)sc3n2)cc(OCC)c1OCC | 87%
46 | CSc1ccc(CCNC(=O)c2cc3c(-c4ccccc4F)nn(C)c3s2)cc1 | 55%
47 | Cc1ccc(N2C(=O)N(CC(=O)C(C)(C)C)c3ccccc3S2(=O)=O)cc1C | 91%
48 | O=C(Nc1cc(Cl)ccc1O)c1cc(-c2ccc3c(c2)OCO3)on1 | 58%
49 | CCn1nnc2cc(C(=O)Nc3ccc(C)c(Cl)c3)ccc21 | 54%
50 | CCN(CC)CCCNC(=O)c1cn(CC)c2ccc(S(=O)(=O)N3CCC(C)CC3)cc2c1=O | 105%
51 | CCOC(=O)c1ccc(NS(=O)(=O)c2ccc(Br)s2)cc1 | 38% (active)
52 | OCc1cnc(SCc2ccc(F)cc2)n1Cc1ccc(F)cc1 | 88%
53 | Cc1ccc(C)c(NC(=O)c2ccc(=O)n(Cc3ccc(F)cc3)c2)c1 | 94%
54 | Cc1nnc(SCC(=O)O)o1 | 75%
55 | CCCCC(CC)CNC(=O)c1ccc(Cn2c(=O)[nH]c3cc(OC)c(OC)cc3c2=O)cc1 (stereo not drawn) | 72%
56 | Cc1cccc(N(C)S(=O)(=O)c2nnc(NC(=O)C3CCCCC3)s2)c1 | 72%
57 | COc1ccc(NC(=O)c2ccccc2NC(=O)c2ccco2)cc1 | 74%
58 | O=C1CC(c2ccccc2)Cc2[nH]c(=O)c(C(=O)Nc3cccc(F)c3)cc21 (stereo not drawn) | 89%
